ssDAF12 agonist – S. stercoralis DAF-12 nuclear receptor activators, primary screen, cell-based, luminescence, HEK293, GRIP1 co-expression, lit1-tk-luc; activation, % at 6.8 µM; 370,000 tested, 1% active; AID 652126, 2013; Nuclear hormone receptor DAF-12 (Strongyloides stercoralis); HEK293 ssDAF-12/GRIP1 lit1-tk-luc reporter; % of 3 µM dafachronic acid response;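 active = activation above the mean over all tested compounds plus 3 SD, cut at about 0.9% in these data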
DAX1 inh-1 – DAX1 (NR0B1) inhibitors, primary screen, cell-based, HEK293, Gal4-DAX1, luciferase luminescence | AID 504766, 2011 | 340,000 tested, 0.99% active | HEK293 Gal4-DAX1 luciferase reporter | inhibition, % at 6.75 µM | Nuclear receptor subfamily 0 group B member 1 (Homo sapiens), P51843;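 active = inhibition above the mean over all tested compounds plus 3 SD, cut at about 4.2% in these data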;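 note: inhibition shows as a rise in luminescence from relieved DAX1 repression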
Target sequence (P51843 207-470 limits assumed): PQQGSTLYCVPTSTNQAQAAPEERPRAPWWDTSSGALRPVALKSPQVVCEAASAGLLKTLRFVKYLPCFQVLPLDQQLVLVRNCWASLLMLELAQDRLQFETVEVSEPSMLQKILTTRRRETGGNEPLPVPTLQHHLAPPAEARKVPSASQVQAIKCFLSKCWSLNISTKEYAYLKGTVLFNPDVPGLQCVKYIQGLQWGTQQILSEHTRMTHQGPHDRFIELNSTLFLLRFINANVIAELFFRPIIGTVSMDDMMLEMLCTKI
hcDAF-12 act – H. contortus DAF-12 nuclear receptor activators, primary screen, cell-based, luminescence, HEK293, lit1-tk-luc reporter; HEK293 hcDAF-12 lit1-tk-luc reporter; 0% DMSO, 100% Δ7-dafachronic acid; AID 652067, 2013; activation, % at 6.8 µM; 370,000 tested, 1.4% active;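 active = activation above the mean of all tested compounds plus 3 SD, cut at about 5.5% in these data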
hgDAF12 agonist – H. glycines DAF-12 receptor agonists, primary screen, cell-based, luminescence, HEK293, GAL4 fusion, UAS-luciferase | Nuclear hormone receptor DAF-12 (Heterodera glycines), GAL4 fusion | HEK293 GAL4-hgDAF12 UAS-luciferase reporter, agonist luminescence; normalized to butyrate control | activation, % at 6.8 µM | 370,000 tested, 1.8% active | AID 687014, 2013;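 active = activation above a cutoff set at the mean of all screened compounds plus 3 SD, cut at about 10% in these data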
DAX1 inh-2 – DAX1 (NR0B1) inhibitors on StAR promoter, primary screen, cell-based, luminescence, SF-1 (NR5A1), full-length DAX-1; inhibition, % at 6.8 µM; HEK293T StAR-luciferase reporter, SF-1/DAX-1 repression relief; 370,000 tested, 1.1% active;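 active = inhibition above the mean over all tested compounds plus 3 SD, cut at about 3.6% in these data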;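 note: higher inhibition means more luminescence from relief of DAX-1 repression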
Hits are given with their value; . = inactive; / = not tested or not shown. An excerpt weighted towards active compounds, which were near 4.1% of everything screened.

SMILES	ssDAF12 agonist	DAX1 inh-1	hcDAF-12 act	hgDAF12 agonist	DAX1 inh-2
Oc1ccc(-c2[nH]ncc2-c2ccc(Br)cc2)c(O)c1	.	6.4	.	.	.
Cc1ccc(NC(=O)CSc2nc3[nH]ncc3c(=O)[nH]2)c(C)c1	.	.	.	.	.
Cc1cc(C(=O)N/N=C/c2ccc3c(c2)OCO3)c(C)o1	.	.	.	11	.
CC1(C)OC(=O)C2=C(CC(CCc3ccccc3)OC2c2cccc(C(F)(F)F)c2)O1 (stereo not drawn)	.	/	.	.	.
COc1ccc(NC(=S)c2ccc(N(C)C)cc2)cc1	.	.	.	.	3.8
Cc1ccc(-c2csc(NC(=O)COC(=O)c3cccc(S(=O)(=O)N4CCOCC4)c3)n2)cc1	.	/	.	.	3.6
c1ccc(CSc2nnc(NC3CCCCC3)s2)cc1	.	.	.	11.9	.
CC1O[C@@H](O[C@H](C)CC[C@@H](C)O[C@H]2OC(C)[C@@H](O)C[C@H]2O)C(O)C[C@H]1O (stereo partly drawn)	.	.	.	.	.
COC(=O)[C@H]1C[C@@]2(N3CCCCC3)c3ccccc3N(C(=O)OC(C)(C)C)[C@H]2N1C(=O)OC(C)(C)C	.	/	.	.	.
Cc1ccnc(NC(=O)c2cccc3ccccc23)c1	.	.	.	.	.
COc1ccc(OC)c(NC(=O)COC(=O)c2n[nH]c3ccccc23)c1	.	.	.	.	.
COc1cc(OC)cc(C(=O)Nc2ccc([N+](=O)[O-])cn2)c1	.	.	.	.	.
CCC(=O)Nc1ccc2c(c1)Cc1cc([N+](=O)[O-])ccc1-2	.	.	.	11	.
CC(Cc1ccccn1)NC(=O)c1ccc(OC2CCN(CCc3ccccc3)CC2)cc1 (stereo not drawn)	.	.	.	.	.
COc1ccc(C2C=C(C)Nc3ncnn32)cc1 (stereo not drawn)	.	4.6	.	.	.
O=C(CCc1ccccc1)N[C@H]1[C@@H](OC(=O)c2cnccn2)CCC[C@@]12C(=O)N(Cc1ccccc1)c1ccccc12	.	/	.	.	.
COc1ccc(O)c(C(=O)c2cnc3nc4ccccc4n3c2)c1	.	.	6.1	.	.
COc1ccc(N=Cc2c(O)n(-c3cccc(C)n3)c(=O)c3ccccc23)c(OC)c1	.	5.2	.	.	.
O=C(NCc1ccc(F)cc1)c1ccc(Br)o1	.	.	.	.	.
CCOC(=O)CC[C@H]1CC[C@]2(CCCN(Cc3ccccc3)C2)O1	.	/	.	.	.
COc1ccc(NC(=O)c2cc(-c3cccc(OC)c3)on2)cc1	.	.	.	.	.
Cc1ccc(/C=C/C(=O)NC2=NCCS2)cc1	1.4	.	8.0	17	6.4
CC(=O)Nc1ccc(Cl)cc1C(=O)O	0.9	.	.	.	.
O=C(Nc1ccccc1)n1ccc(-c2ccc(-n3ccnc3)cc2)n1	.	/	.	12	.
O=C(CSc1ccc(-c2nc3ccccc3[nH]2)cn1)Nc1ccc2c(c1)OCCO2	/	.	/	/	/
SMILES	ssDAF12 agonist	DAX1 inh-1	hcDAF-12 act	hgDAF12 agonist	DAX1 inh-2
COc1ccc(Cl)cc1C(=O)O/N=C(\N)c1ccc(Cl)cc1	.	.	6.0	.	.
COc1ccc(-c2nnc(-c3ccc(C)cc3)o2)cc1	.	.	.	.	.
Nc1c(Cl)cc(N=Nc2ccccc2)cc1Cl	1.0	.	.	.	.
COc1ccc(-c2noc(-c3cccnc3)n2)cc1OC	.	.	.	.	.
Cc1nnc(NCc2ccco2)s1	.	.	.	.	.
CC1CCCN(C(=S)Nc2ccc(Nc3ccccc3)cc2)C1 (stereo not drawn)	1.3	/	.	11	.
COc1ccc(OCCOC(=O)CNC(=O)c2ccc(Cl)cc2Cl)cc1	.	.	.	.	.
Cc1cc(N/C=C(\C#N)S(=O)(=O)c2ccc(Cl)cc2)nc(C)n1	.	4.2	.	.	.
O=C(Nc1ccccn1)c1cccc(S(=O)(=O)N2CCOCC2)c1	.	.	.	.	.
CCn1nc(C)c(Br)c1-c1nc(-c2ccc(C)cc2)no1	1.0	/	.	.	.
O=C(Nc1ccccc1F)c1cccc(C(=O)Nc2ccccc2F)c1	.	.	.	.	.
Nc1ccc2nc(Cc3ccccc3)[nH]c2c1	.	4.6	.	.	.
Cc1ccccc1Cn1cc(COC(=O)N(C)Cc2ccccc2)nn1	.	/	.	.	.
O=C(NNC(=O)c1ccncc1)Nc1ccc(N=Nc2ccccc2)cc1	.	.	.	10	.
Cc1[nH]c2ccccc2c1CC(=O)Nc1ccc(Nc2cccnc2)c(-c2ccc(C(C)(C)C)cc2)c1	.	/	.	.	.
CC(C)N(C)c1ncnc2c1ncn2[C@H]1CN(Cc2cccnc2)C[C@@H](CO)O1	8.1	/	.	.	.
O=C(NCC(=O)N1CCCCCCC1)c1ccc(Br)o1	.	6.0	.	.	.
COc1cc2c(c(OC)c1OC)-c1ccc(SC)c(=O)cc1C(NC(=O)c1ccccc1)CC2 (stereo not drawn)	.	.	.	.	3.7
O=Cc1c(C(=O)O)n(CC(=O)O)c2ccccc12	.	.	5.8	.	.
CCOC(=O)NC(=O)c1cn(Nc2ncc(Cl)cc2C(F)(F)F)c(=O)[nH]c1=O	.	6.2	.	.	.
Nc1ccn([C@@H]2O[C@H](CNCc3ccc(N4CCNCC4)cc3)[C@@H](O)[C@H]2O)c(=O)n1	.	.	.	.	.
COc1ccc(C(=O)COC(=O)c2cccnc2Cl)c(OC)c1	.	.	.	13	.
CCNc1nnc(SCC(=O)NC2CCCCCC2)s1	.	.	.	.	.
CCc1cc(C(=O)N=Nc2c(O)[nH]c3c(Br)cc(Br)cc23)c2ccccc2n1	.	.	.	.	.
Cc1cccc(N=CC=C2OC(C)(C)C(C)(C)O2)c1	.	.	.	.	.
CCCCN1C(=O)N(c2ccc(Cl)cc2)C(C)(O)CC1(C)C (stereo not drawn)	.	4.5	.	.	.
CC(C)(C)NC(=O)CSc1nnc(-c2ccccn2)n1-c1ccccc1	.	4.4	.	.	.
CCN1CCCCC(NC(=O)c2cc(OC)c(OC)c(OC)c2)C1=O (stereo not drawn)	.	/	.	.	.
N/C(=N\OC(=O)c1cccc(Cl)c1)c1cccnc1	.	.	.	11.1	.
CCCCC(=O)Nc1nc2ccc(C(=O)OC)cc2s1	.	.	.	11	.
